Bioassay records from PubChem.
KB-V1 cytotox: qHTS assay for MDR1-selective chemotherapeutics: Primary screen using the drug-selected MDR subline cells KB-V1. KB-V1 MDR cells viability, CellTiter-Glo, 72 h. Potency, µM (top dose mostly 46.1 µM), most hits filed as cytotoxic. 400,000 tested, 3.4% active; further: on the % scale 0 is the no-effect control and ±100 the full control effect; nearly all actives have a fitted effect of over 60% in size
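Following 72 h at 37 degrees C with compound, KB-V1 cell viability was read by CellTiter-Glo luminescence, medium being phenol-red-free DMEM plus 10% FBS; concentration-response parameters came from normalized, curve-fitted qHTS data.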
SW480 rerep: A quantitative high throughput screen for small molecules that induce DNA re-replication in SW480 colon adenocarcinoma cells | SW480 DNA re-replication, Hoechst DNA content imaging, 48 h | Potency, µM (series often up to 46.1 µM), inactives show at the top dose re-replication activation, actives largely listed as activators | 340,000 tested, 1.8% active; further: % of control where 0% means no effect; nearly all actives have a fitted effect of over 55% in size
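Treated cells incubate 48 hr (37 C, 5% CO2), are stained 40 min with Hoechst, and nuclear fluorescence is enumerated; a rise in nuclei with high DNA signal marks re-replication.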
KB-3-1 tox: qHTS assay for MDR1-selective chemotherapeutics: Primary screen using the parental adenocarcinoma cell KB-3-1; KB-3-1 viability, CellTiter-Glo ATP luminescence, 72 h; Potency, µM (top dose mostly 46.1 µM), actives largely listed as cytotoxic; 400,000 tested, 1.4% active; AID 1347075, 2019; further: on the % scale 0 is the no-effect control and ±100 the full control effect; nearly all actives have a fitted effect of over 60% in size
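Parental KB-3-1 viability, qHTS format: 72 h compound exposure, 37 °C; CellTiter-Glo; media-only wells and DMSO plates as controls; concentration-effect fits on corrected data.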
MCF10A rerep: A quantitative high throughput screen for small molecules that induce DNA re-replication in MCF 10a normal breast cells. AID 624296, 2012. 350,000 tested, 2.9% active. MCF 10A DNA re-replication, Hoechst nuclear intensity, 48 h. Potency, µM (top dose mostly 46.1 µM), for the others: at the top dose activity, positive = re-replication, most hits filed as activators; further: % of control where 0% means no effect; nearly all actives have a fitted effect of over 50% in size
ELG1 repair inh: qHTS screen for small molecules that inhibit ELG1-dependent DNA repair in human embryonic kidney (HEK293T) cells expressing luciferase-tagged ELG1; Potency, µM (series often up to 46.1 µM), inactives show top-dose activity change, negative = inhibition, hits mostly inhibitors; 330,000 tested, 2.3% active; HEK293T ELG1-luciferase reporter, luminescence, 16 h; DNA damage induced by 5-fluorouridine; AID 504467, 2011; further: on the % scale 0 is the no-effect control and ±100 the full control effect; nearly all actives have a fitted effect of over 55% in size
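Cells (2,000 per well) received 5-fluorouridine plus test compound or DMSO and were incubated 16 hr at 37 °C, 5% CO2. Luciferase activity was read by luminescence 30 min after ONE-Glo addition; signal suppression marked inhibition of damage-induced ELG1 function.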
* marks the source's active call; other numbers are inactive results; i = inactive; u = inconclusive; x = no result given; [ ] = remark or other dose. Compounds with a hit are over-represented: about 8.1% of the library has one in this group of screens. The call rests on the fitted dose curve; in most records, active means well fitted curve in the direction sought with a large enough effect; inconclusive means small, poorly fitted or top-dose-only effect, or another doubt; inactive means no such curve, though single readings can be large; an effect the other way counts as inactive or inconclusive. Potency means the concentration at half of the fitted maximal effect.

SMILES | KB-V1 cytotox | SW480 rerep | KB-3-1 tox | MCF10A rerep | ELG1 repair inh
CCNc1ccccc(C(=O)/C=C/c2ccc3c(c2)OCO3)c1=O | i | -14% | i | u | -22%
C/C(=N\Nc1cc(N2CCOCC2)nc(C)n1)c1cccc([N+](=O)[O-])c1 | u | -69% | u | -14% | 15µM*
CC(C)(C)n1nnnc1C(c1cccc(C(F)(F)F)c1)N1CCC(O)CC1 (configuration not stated) | i | -15% | 0.0046µM* | 11% | 38%
O=C(COc1ccc(S(=O)(=O)N2CCCCC2)cc1)NCC1CCCO1 (configuration not stated) | i | 3% | i | 4% | 8%
FC(F)(F)c1cccc(Nc2nc(N3CCOCC3)nc(N3CCOCC3)n2)c1 | i | u | u | u | u
CCCC1=Nc2cc(C(=O)NCCCOCC)ccc2Sc2ccccc21 | 1µM* | u | 0.52µM* | u | -15%
COc1ccc(NC(=O)CCSc2nc(-c3ccco3)cc(C(F)(F)F)n2)cc1OC | i | x | i | x | x
Cn1c(SCc2ccc(Cl)cc2)nc(C(F)(F)F)cc1=O | 16µM* | -3% | u | 20% | -1%
COc1ccc(N/C=C/C(=O)c2ccc(Cl)cc2)cc1 | i | 0% | i | u | u
Cc1cc(C)c[n+](C2=C([O-])c3ccccc3C(=O)/C2=N\S(=O)(=O)c2cccs2)c1 | i | 2.9µM* | u | u | 12µM*
COC(=O)C1=C(N)Oc2c(oc(CO)cc2=O)C1c1ccc(F)cc1 (configuration not stated) | i | -4% | i | -10% | u
O=C(NC(NC(=S)N1CCOCC1)C(Cl)(Cl)Cl)c1cccc2ccccc12 (configuration not stated) | 16µM* | -7% | i | 14% | 8%
CCOC(=O)CSc1nc2c(sc(=S)n2-c2ccc(CC)cc2)c(=O)[nH]1 | i | -5% | i | 3% | -4%
COc1cc2c(c(OC)c1OC)-c1ccc(SC)c(=O)cc1C(NC=O)CC2 (configuration not stated) | 0.29µM* | u | 0.0065µM* | u | x
COc1ccccc1NC(=O)N(Cc1ccco1)Cc1cc2c(C)ccc(C)c2[nH]c1=O | i | -1% | i | -8% | 5.2µM*
Cc1ccc(NC2OC(CO)C(O)C2O)cc1[N+](=O)[O-] (configuration not stated) | i | 3% | i | -3% | -1%
COc1ccccc1-[n+]1c(C)cc(/C=C2\Sc3ccccc3N2C)cc1C | 9.2µM* | 23µM* | 0.29µM* | u | u
COC(=O)C1=C(C)NC(C)=C(C(=O)OC)C1c1ccc(OC(=O)c2oc3ccccc3c2C)c(OC)c1 | i | 0.52µM* | i | 11% | -1%
O=C(Nc1ccccc1C(=O)Nc1nnc(C(F)(F)F)s1)c1ccccc1Cl | u | u | 21µM* | u | 5.2µM*
Oc1ccc2c(c1)OCC1(O)Cc3cc(O)c(O)cc3C21 (configuration not stated) | i | u | u | 15% | x
Cc1cccc(N2CC(C(=O)OCC(=O)Nc3sccc3C(N)=O)CC2=O)c1C (configuration not stated) | i | -2% | i | 0% | -3%
CN1OC(COC(=O)c2ccccc2)CC1c1ccccc1 (configuration not stated) | i | -2% | i | 0% | 13%
CCOC(=O)c1c(-c2cccs2)csc1NC(=O)CSc1ncn[nH]1 | 21µM* | 2% | i | u | -12%
Cc1c(C(=O)N2CCOCC2)oc2ccccc12 | i | -11% | i | 1% | u
Cc1ccccc1S(=O)(=O)NC(=O)C1(C)CCN1C(=O)Cc1cc(F)ccc1F (configuration not stated) | i | x | i | x | x
SMILES | KB-V1 cytotox | SW480 rerep | KB-3-1 tox | MCF10A rerep | ELG1 repair inh
c1cc2c(cc1C1=NNC(=NC3CC3)SC1)OCCO2 | 8.2µM* | 4.1µM* | u | u | u
CCOC(=O)c1sc(NC(=O)c2cc(-c3ccccc3)nc3ccccc23)c(C#N)c1C | u | 0% | 15µM* | 2.6µM* | u
CCOC(=O)C1CCCN(Cc2nc(N)nc(Nc3ccccc3OC)n2)C1 (configuration not stated) | i | -3% | u | -6% | -13%
COc1ccc(CCNc2oc(COc3ccccc3F)nc2C#N)cc1OC | i | -6% | i | -1%[9.22 µM] | 23µM*
CC(C)c1ccc(C(C(=O)NC2CCCCC2)N(C(=O)c2ccccn2)c2cccnc2)cc1 (configuration not stated) | i | 7% | i | 11% | 3%
Cc1cccc(/N=C/c2sc3ccccc3c2O)n1 | i | -3% | i | -4% | u
O=C(/C=C/c1cccnc1)c1ccc(O)cc1 | u | 21µM* | u | u | u
O=C(O)c1ccc(-n2ccnc2)c([N+](=O)[O-])c1 | u | 1% | i | -7% | 20%
Cc1cc(S(=O)(=O)ON2C(=O)c3ccccc3C2=O)ccc1F | i | 8% | u | u | -1%
COc1ccccc1C(=O)NC(=O)COC(=O)c1oc2ccccc2c1C | i | -6% | i | 14% | 14%
COc1ccc(-c2cc(C(=O)NCc3ccco3)c3ccccc3n2)cc1OC | u | 1% | u | u | x
CCNS(=O)(=O)c1ccc(CCC(=O)Nc2cc(Cl)ccc2Oc2ccccc2)cc1 | 16µM* | 3% | i | 5% | u
CN(CC(=O)Nc1ccc(F)cc1)C(=O)c1ccc2ccccc2n1 | i | 5.2µM* | i | 0% | -9%
CCCCc1ccc(/C(C)=N/Nc2cc(N3CCOCC3)nc(C)n2)cc1 | u | u | i | 21µM* | 0%
